# Columns and labels:
# Assay in all cases: DAPPL (digital affinity profiling via proximity ligation, sequencing); 10 mM Tris-HCl pH 7.5, 50 mM NaCl, 1 mM DTT, 4% glycerol, room temperature, 30 min; GST-TFs on glutathione beads, 16-mer random dsDNA library, 0.1% formaldehyde crosslink after washing; high values mean tight binding
# FLI1 = target: T1, FLI1 (Homo sapiens, UniProt Q01543 1-452); settings: protein: recombinant; tags: N-terminal GST; dsDNA, one strand shown
# T1 sequence: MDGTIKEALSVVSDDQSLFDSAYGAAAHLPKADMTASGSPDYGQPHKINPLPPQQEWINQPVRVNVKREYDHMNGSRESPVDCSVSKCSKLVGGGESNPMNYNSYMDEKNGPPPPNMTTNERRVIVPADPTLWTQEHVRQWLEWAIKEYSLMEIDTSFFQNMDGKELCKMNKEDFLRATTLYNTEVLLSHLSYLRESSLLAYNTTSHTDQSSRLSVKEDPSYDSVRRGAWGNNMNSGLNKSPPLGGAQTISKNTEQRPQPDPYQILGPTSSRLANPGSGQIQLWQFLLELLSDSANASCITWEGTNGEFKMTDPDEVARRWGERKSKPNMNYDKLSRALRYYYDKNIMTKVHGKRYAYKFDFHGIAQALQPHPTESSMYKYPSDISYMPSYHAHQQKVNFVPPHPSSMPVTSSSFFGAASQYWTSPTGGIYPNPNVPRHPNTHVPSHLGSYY
# Method in brief: (§1)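 Sequencing on an Illumina NextSeq500 followed washing, crosslinking with 0.1% formaldehyde, proximity ligation (BsaI/T4 ligase, 1 h, 37 °C) and PCR amplification of pools that had been incubated for 30 min at room temperature with 200 nmole of a random double-stranded 16-mer DNA library in Tris/NaCl/DTT/glycerol buffer. Each pool held DNA-barcoded human transcription factors, expressed in yeast as GST fusions and captured on glutathione beads, plus a tag-only sample. Binding signal is a hexamer's read frequency for a factor divided by its frequency in the tag-only sample.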
# ELK1 = target: T2, ELK1 (Homo sapiens, UniProt P19419 1-428); settings: protein: recombinant; tags: N-terminal GST; dsDNA, one strand shown
# T2 sequence: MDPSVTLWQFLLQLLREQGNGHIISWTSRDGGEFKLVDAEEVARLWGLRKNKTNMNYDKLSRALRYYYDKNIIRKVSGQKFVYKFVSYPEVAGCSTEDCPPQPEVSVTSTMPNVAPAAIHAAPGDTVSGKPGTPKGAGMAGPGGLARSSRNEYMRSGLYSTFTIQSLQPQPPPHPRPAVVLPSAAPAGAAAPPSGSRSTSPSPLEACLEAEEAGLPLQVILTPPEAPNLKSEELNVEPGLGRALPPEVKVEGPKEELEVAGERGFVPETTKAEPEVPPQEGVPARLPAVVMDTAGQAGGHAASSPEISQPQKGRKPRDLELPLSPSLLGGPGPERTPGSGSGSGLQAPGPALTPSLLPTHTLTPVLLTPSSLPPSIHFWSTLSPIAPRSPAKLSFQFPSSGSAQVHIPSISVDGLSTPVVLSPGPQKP
# Method in brief: as §1
# GABPA = target: T3, GABPA (Homo sapiens, UniProt Q06546 1-454); settings: protein: recombinant; tags: N-terminal GST; dsDNA, one strand shown
# T3 sequence: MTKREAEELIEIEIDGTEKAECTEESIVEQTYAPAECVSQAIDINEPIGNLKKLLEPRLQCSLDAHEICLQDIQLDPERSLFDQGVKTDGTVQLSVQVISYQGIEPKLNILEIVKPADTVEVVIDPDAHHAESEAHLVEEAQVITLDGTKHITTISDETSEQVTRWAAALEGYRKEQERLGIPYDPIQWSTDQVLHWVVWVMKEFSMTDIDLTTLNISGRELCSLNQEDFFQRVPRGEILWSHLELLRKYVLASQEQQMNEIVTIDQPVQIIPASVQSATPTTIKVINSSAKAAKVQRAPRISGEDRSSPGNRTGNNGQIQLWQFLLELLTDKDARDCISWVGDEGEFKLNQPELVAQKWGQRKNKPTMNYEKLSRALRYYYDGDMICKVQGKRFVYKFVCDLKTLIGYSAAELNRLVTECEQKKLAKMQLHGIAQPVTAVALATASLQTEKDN
# Method in brief: as §1
# ERG = target: T4, ERG (Homo sapiens, UniProt P11308 1-479); settings: protein: recombinant; tags: N-terminal GST; dsDNA, one strand shown
# T4 sequence: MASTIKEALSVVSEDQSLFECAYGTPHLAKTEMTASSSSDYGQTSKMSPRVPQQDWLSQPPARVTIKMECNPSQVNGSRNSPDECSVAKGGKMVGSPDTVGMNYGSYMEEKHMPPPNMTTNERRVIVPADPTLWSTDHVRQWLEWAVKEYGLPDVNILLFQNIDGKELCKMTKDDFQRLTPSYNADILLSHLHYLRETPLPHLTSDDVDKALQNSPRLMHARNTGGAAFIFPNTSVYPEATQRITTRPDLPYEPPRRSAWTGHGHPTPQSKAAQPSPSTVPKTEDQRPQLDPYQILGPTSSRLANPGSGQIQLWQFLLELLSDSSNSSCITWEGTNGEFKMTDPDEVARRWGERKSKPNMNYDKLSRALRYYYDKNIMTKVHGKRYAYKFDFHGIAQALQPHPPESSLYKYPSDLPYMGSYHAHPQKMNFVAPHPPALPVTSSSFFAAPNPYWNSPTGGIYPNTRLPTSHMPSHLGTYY
# Method in brief: as §1
# ELF1 = ELF1 (Homo sapiens, UniProt P32519 1-619); settings: protein: recombinant; tags: N-terminal GST; dsDNA, one strand shown
# Chain of ELF1 (P32519 whole entry): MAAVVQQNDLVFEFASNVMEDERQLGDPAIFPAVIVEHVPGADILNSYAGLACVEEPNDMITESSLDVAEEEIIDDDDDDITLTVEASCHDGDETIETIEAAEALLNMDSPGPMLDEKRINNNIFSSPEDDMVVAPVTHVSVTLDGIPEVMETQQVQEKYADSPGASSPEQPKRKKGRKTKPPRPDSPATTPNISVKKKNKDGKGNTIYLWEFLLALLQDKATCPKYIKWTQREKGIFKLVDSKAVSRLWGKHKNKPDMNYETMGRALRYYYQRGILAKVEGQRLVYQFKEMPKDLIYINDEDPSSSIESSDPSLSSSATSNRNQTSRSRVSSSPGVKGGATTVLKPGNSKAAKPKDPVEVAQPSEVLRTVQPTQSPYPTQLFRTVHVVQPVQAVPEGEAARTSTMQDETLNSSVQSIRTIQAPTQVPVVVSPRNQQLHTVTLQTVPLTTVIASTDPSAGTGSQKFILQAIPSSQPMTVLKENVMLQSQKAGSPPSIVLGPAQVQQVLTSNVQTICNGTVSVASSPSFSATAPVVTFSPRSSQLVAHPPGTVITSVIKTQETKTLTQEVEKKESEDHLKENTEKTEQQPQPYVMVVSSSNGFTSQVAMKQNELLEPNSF
# Method in brief: as §1
# EHF = target: T5, EHF (Homo sapiens, UniProt Q9NZC4 1-300); settings: protein: recombinant; tags: N-terminal GST; dsDNA, one strand shown
# T5 sequence: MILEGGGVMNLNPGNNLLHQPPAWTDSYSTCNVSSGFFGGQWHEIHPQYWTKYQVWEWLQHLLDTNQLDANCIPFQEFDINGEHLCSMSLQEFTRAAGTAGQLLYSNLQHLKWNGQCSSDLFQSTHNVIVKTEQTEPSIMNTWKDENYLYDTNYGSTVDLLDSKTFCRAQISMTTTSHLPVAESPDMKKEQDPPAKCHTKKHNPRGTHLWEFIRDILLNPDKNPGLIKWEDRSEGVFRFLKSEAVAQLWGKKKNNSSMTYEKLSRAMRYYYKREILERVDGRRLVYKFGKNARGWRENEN
# Method in brief: as §1
# SPI1 = SPI1 (Homo sapiens, UniProt P17947 1-270); settings: protein: recombinant; tags: N-terminal GST; dsDNA, one strand shown
# Method in brief: as §1
# SPIB = SPIB (Homo sapiens, UniProt Q01892 1-262); settings: protein: recombinant; tags: N-terminal GST; dsDNA, one strand shown
# Chain of SPIB (Q01892 whole entry): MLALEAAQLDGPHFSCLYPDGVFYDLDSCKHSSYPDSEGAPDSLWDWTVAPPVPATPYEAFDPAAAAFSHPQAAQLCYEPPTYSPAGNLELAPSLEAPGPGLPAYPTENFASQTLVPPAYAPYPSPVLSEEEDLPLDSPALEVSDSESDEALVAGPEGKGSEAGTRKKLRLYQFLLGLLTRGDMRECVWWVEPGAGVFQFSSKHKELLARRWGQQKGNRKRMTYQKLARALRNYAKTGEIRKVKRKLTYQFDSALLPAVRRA
# Method in brief: as §1
# ELK3 = target: T6, ELK3 (Homo sapiens, UniProt P41970 1-407); settings: protein: recombinant; tags: N-terminal GST; dsDNA, one strand shown
# T6 sequence: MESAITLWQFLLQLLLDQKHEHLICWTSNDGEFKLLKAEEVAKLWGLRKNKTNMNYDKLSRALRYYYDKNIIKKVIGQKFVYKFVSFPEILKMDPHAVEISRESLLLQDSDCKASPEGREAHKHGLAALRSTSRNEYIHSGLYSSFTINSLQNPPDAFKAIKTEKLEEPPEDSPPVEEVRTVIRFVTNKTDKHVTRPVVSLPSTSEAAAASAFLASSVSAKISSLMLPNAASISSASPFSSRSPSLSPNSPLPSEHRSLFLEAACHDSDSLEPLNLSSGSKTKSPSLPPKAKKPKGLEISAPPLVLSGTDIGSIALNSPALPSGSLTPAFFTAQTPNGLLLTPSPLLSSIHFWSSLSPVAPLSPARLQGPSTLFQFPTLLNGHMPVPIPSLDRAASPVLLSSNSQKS
# Method in brief: as §1
# FEV = target: T7, FEV (Homo sapiens, UniProt Q99581 1-238); settings: protein: recombinant; tags: N-terminal GST; dsDNA, one strand shown
# T7 sequence: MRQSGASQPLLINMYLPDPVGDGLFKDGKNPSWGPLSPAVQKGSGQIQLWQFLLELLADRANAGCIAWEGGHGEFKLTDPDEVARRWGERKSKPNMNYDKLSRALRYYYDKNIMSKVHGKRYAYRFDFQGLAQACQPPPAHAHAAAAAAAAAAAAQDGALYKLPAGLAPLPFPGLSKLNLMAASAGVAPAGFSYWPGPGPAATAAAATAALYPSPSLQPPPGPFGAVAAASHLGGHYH
# Method in brief: as §1
# ETV5 = ETV5 (Homo sapiens, UniProt P41161 1-510); settings: protein: recombinant; tags: N-terminal GST; dsDNA, one strand shown
# Chain of ETV5 (P41161 whole entry): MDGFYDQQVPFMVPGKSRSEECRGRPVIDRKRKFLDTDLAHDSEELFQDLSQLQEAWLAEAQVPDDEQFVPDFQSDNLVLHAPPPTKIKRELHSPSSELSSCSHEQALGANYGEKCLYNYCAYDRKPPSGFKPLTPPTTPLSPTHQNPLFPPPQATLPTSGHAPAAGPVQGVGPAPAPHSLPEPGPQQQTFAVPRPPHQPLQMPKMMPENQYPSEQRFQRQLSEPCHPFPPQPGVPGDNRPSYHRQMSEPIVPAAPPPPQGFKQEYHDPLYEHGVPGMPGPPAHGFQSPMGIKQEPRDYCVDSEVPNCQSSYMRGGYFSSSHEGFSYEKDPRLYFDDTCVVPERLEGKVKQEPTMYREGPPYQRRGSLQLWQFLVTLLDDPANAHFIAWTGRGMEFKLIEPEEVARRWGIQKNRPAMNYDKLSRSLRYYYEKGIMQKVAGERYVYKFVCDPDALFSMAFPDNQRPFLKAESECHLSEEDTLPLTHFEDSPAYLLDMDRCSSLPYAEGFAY
# Method in brief: as §1
# HSF1 = HSF1 (Homo sapiens, UniProt Q00613 1-529); settings: protein: recombinant; tags: N-terminal GST; chain copies: 3; dsDNA, one strand shown
# Chain of HSF1 (Q00613 whole entry): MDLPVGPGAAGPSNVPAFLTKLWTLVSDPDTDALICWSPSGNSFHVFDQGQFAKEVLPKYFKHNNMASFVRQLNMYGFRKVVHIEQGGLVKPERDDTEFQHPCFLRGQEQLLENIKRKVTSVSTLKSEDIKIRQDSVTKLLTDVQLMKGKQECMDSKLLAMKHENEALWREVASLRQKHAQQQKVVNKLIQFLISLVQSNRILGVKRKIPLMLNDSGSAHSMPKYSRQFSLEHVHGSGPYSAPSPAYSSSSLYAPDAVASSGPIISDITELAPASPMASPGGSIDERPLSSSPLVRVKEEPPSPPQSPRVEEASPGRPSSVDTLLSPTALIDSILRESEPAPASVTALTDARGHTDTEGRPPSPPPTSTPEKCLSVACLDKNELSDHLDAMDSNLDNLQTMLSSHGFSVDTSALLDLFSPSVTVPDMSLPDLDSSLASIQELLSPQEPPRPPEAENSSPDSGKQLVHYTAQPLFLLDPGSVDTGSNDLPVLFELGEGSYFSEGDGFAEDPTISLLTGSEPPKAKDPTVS
# Method in brief: as §1
# SPIC = target: T8, SPIC (Homo sapiens, UniProt Q8N5J4 1-248); settings: protein: recombinant; tags: N-terminal GST; dsDNA, one strand shown
# T8 sequence: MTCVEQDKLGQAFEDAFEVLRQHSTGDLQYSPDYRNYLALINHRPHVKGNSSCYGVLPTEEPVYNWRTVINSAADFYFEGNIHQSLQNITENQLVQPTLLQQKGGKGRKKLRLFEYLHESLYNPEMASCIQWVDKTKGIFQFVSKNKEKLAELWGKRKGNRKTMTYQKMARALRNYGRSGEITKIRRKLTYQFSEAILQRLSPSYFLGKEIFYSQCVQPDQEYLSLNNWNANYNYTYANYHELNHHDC
# Method in brief: as §1
# ELF4 = ELF4 (Homo sapiens, UniProt Q99607 1-663); settings: protein: recombinant; tags: N-terminal GST; dsDNA, one strand shown
# Chain of ELF4 (Q99607 whole entry): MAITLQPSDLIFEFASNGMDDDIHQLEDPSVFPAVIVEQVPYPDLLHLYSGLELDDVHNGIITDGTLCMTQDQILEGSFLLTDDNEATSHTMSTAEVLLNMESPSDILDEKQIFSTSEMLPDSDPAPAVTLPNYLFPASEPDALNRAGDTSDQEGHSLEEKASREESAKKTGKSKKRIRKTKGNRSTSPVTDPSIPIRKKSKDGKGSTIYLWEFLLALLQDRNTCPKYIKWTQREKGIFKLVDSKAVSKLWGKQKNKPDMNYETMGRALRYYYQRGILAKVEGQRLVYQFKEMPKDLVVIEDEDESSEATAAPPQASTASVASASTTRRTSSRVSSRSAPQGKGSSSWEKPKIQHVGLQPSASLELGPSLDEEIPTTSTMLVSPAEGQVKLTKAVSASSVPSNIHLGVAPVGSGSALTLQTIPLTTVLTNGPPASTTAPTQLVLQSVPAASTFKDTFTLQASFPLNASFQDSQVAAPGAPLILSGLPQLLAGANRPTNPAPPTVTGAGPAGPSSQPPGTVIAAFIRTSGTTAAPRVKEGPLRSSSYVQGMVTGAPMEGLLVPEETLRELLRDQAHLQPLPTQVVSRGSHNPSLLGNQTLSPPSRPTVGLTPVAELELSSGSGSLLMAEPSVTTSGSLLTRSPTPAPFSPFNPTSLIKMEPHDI
# Method in brief: as §1
# ELK4 = target: T9, ELK4 (Homo sapiens, UniProt P28324-2 1-405); settings: protein: recombinant; tags: N-terminal GST; dsDNA, one strand shown
# T9 sequence: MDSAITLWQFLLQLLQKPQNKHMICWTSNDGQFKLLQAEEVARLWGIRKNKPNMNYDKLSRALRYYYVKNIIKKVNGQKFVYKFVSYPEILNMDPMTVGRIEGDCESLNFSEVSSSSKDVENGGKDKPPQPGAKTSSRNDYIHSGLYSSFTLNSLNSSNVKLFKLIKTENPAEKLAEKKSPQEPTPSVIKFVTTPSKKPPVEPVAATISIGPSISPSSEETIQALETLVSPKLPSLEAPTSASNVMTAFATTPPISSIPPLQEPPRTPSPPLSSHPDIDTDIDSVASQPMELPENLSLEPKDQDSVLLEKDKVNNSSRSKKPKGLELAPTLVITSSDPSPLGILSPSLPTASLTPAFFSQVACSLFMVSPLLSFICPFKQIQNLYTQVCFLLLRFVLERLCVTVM
# Method in brief: as §1
# ETV2 = target: T10, ETV2 (Homo sapiens, UniProt O00321 1-342); settings: protein: recombinant; tags: N-terminal GST; dsDNA, one strand shown
# T10 sequence: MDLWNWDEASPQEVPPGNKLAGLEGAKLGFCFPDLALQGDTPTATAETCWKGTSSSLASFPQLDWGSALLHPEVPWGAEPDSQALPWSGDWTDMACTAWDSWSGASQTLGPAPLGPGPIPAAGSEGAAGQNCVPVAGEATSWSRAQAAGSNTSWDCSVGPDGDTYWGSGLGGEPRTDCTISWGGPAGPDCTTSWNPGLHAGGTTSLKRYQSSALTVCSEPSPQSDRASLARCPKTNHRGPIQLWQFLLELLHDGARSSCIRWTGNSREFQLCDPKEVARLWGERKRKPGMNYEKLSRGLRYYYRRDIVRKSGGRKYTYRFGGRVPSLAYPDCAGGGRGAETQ
# Method in brief: as §1
# ELF3 = target: T11, ELF3 (Homo sapiens, UniProt P78545 1-371); settings: protein: recombinant; tags: N-terminal GST; dsDNA, one strand shown
# T11 sequence: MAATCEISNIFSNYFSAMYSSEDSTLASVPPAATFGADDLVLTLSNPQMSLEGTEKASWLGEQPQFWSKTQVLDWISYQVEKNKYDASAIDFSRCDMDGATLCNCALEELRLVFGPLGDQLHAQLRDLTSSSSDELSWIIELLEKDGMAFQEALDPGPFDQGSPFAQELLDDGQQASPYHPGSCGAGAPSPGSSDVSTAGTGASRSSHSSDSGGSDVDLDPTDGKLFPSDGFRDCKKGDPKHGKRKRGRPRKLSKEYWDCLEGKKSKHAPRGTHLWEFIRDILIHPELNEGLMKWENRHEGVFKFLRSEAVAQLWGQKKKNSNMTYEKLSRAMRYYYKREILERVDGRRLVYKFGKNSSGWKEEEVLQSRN
# Method in brief: as §1
# CRX = CRX (Homo sapiens, UniProt O43186 1-299); settings: protein: recombinant; tags: N-terminal GST; dsDNA, one strand shown
# Chain of CRX (O43186 whole entry): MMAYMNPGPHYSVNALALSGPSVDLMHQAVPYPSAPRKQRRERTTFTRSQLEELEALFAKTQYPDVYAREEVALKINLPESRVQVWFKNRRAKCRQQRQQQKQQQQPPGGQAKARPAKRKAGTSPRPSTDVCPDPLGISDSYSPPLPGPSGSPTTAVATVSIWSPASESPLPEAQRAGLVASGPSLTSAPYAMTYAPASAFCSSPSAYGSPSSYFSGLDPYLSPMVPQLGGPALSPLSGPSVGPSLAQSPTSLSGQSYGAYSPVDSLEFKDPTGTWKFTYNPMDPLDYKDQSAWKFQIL
# Method in brief: as §1
# ETV1 = ETV1 (Homo sapiens, UniProt P50549 1-477); settings: protein: recombinant; tags: N-terminal GST; dsDNA, one strand shown
# Chain of ETV1 (P50549 whole entry): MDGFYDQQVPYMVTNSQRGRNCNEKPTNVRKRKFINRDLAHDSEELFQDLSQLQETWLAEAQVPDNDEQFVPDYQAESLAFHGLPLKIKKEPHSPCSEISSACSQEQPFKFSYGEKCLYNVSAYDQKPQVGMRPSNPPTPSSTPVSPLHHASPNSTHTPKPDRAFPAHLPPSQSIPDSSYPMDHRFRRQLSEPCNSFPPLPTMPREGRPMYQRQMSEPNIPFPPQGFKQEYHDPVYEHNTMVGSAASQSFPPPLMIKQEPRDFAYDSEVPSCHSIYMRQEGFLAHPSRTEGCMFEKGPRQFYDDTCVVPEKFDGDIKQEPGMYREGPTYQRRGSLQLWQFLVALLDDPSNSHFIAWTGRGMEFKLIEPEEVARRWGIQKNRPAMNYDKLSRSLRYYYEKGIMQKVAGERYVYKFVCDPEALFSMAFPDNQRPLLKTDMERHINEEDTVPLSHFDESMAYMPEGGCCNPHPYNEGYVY
# Method in brief: as §1
sequence,measurement,setting,value
CCACTA,binding signal,FLI1,"1.1 fold enrichment (6-mer frequency, TF over GST control)"
same,binding signal,ELK1,"1.14 fold enrichment (6-mer frequency, TF over GST control)"
same,binding signal,GABPA,"1.14 fold enrichment (6-mer frequency, TF over GST control)"
same,binding signal,ERG,"1.08 fold enrichment (6-mer frequency, TF over GST control)"
same,binding signal,ELF1,"1.13 fold enrichment (6-mer frequency, TF over GST control)"
same,binding signal,EHF,"1.06 fold enrichment (6-mer frequency, TF over GST control)"
same,binding signal,SPI1,"1.04 fold enrichment (6-mer frequency, TF over GST control)"
same,binding signal,SPIB,"1.04 fold enrichment (6-mer frequency, TF over GST control)"
same,binding signal,ELK3,"1.22 fold enrichment (6-mer frequency, TF over GST control)"
same,binding signal,FEV,"1.08 fold enrichment (6-mer frequency, TF over GST control)"
same,binding signal,ETV5,"1.12 fold enrichment (6-mer frequency, TF over GST control)"
same,binding signal,HSF1,"1.08 fold enrichment (6-mer frequency, TF over GST control)"
same,binding signal,SPIC,"1.11 fold enrichment (6-mer frequency, TF over GST control)"
same,binding signal,ELF4,"1.11 fold enrichment (6-mer frequency, TF over GST control)"
same,binding signal,ELK4,"1.06 fold enrichment (6-mer frequency, TF over GST control)"
same,binding signal,ETV2,"1.14 fold enrichment (6-mer frequency, TF over GST control)"
same,binding signal,ELF3,"1.1 fold enrichment (6-mer frequency, TF over GST control)"
same,binding signal,CRX,"1.12 fold enrichment (6-mer frequency, TF over GST control)"
same,binding signal,ETV1,"1.03 fold enrichment (6-mer frequency, TF over GST control)"

# — publication PMC7862700, “An all-to-all approach to the identification of sequence-specific readers for epigenetic DNA modifications on cytosine”
